From the supplement of paper PMC11732987, “Enantioselective OTUD7B fragment discovery through chemoproteomics screening and high-throughput optimisation” (Communications Chemistry, 2025)

What was measured:
Assay in all cases: log2 ratio of Biotin-Ahx-Ub-VS probe labelling (fragment/DMSO); higher = less target engagement (more negative = stronger competition), active = hit call of the paper (q ≤ 0.05, log2 ratio ≤ -1)
Settings in all cases: compound concentration: 200 uM; treatment time: 3 h
USP19 = molecular target: T1, USP19 (UniProt O94966)
T1 sequence (whole entry): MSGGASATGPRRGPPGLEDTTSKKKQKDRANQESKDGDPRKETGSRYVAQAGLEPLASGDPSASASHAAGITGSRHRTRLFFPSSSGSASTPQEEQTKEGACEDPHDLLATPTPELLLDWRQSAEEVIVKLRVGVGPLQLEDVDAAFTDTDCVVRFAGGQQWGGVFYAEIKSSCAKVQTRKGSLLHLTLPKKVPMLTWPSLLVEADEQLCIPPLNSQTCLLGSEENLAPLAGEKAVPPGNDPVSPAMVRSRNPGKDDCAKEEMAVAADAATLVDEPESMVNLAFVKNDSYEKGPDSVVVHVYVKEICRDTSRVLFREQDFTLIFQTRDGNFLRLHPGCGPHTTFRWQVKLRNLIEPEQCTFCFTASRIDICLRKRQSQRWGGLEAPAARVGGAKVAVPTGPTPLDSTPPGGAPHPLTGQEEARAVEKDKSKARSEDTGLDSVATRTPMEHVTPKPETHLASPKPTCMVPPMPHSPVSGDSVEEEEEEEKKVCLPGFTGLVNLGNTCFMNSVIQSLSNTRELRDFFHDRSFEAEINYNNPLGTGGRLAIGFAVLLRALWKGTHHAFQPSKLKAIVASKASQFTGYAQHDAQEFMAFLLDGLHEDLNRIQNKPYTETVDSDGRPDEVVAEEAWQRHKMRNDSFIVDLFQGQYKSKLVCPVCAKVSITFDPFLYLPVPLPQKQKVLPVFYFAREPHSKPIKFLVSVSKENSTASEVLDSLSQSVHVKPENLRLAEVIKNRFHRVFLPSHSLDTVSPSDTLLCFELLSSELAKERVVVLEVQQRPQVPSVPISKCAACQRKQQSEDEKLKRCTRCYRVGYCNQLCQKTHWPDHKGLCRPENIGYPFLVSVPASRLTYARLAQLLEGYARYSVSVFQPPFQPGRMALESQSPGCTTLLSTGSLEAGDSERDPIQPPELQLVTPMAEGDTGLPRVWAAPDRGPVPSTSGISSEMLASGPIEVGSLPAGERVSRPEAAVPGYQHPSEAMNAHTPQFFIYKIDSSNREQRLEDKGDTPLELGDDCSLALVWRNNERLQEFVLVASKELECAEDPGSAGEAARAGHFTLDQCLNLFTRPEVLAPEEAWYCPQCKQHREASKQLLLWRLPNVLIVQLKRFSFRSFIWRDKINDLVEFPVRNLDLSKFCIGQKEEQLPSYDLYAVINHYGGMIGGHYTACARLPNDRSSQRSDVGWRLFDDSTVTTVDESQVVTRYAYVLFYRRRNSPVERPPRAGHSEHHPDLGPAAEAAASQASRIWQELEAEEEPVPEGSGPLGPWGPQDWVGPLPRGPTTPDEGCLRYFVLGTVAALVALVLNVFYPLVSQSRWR
Outline: (§1)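 Each value is an average log2 ratio of fragment to vehicle, tested by unpaired t-test. The underlying Spectronaut label-free quantities were global-median-normalised, and only proteins with ≥2 unique peptides were included. Triplicate HEK293T lysate samples (495 µg) were exposed to fragment at 200 µM or vehicle for 3 h, then to Biotin-Ahx-Ub-VS at 0.5 µM final for 1 h, before NeutrAvidin enrichment of labelled DUBs, LysC and trypsin digestion, and diaPASEF LC-MS/MS.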

USP22 = molecular target: T2, USP22 (UniProt Q9UPT9)
T2 sequence (whole entry): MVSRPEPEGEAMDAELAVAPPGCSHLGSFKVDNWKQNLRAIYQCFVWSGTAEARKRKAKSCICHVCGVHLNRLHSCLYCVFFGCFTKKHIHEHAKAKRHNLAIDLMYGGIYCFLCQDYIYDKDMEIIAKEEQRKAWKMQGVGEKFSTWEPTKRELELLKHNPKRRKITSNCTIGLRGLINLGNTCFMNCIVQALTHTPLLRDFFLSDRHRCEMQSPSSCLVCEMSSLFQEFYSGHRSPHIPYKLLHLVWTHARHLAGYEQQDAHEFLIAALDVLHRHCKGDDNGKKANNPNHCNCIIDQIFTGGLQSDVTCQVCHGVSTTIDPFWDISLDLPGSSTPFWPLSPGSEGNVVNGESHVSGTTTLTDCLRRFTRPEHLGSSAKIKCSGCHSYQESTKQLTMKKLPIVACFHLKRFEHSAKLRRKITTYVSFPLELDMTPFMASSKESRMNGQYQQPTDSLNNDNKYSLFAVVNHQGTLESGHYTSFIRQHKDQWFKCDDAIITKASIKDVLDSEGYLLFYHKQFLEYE
Outline: as §1

USP24 = USP24 (UniProt Q9UPU5)
Sequence of USP24 (Q9UPU5 whole entry): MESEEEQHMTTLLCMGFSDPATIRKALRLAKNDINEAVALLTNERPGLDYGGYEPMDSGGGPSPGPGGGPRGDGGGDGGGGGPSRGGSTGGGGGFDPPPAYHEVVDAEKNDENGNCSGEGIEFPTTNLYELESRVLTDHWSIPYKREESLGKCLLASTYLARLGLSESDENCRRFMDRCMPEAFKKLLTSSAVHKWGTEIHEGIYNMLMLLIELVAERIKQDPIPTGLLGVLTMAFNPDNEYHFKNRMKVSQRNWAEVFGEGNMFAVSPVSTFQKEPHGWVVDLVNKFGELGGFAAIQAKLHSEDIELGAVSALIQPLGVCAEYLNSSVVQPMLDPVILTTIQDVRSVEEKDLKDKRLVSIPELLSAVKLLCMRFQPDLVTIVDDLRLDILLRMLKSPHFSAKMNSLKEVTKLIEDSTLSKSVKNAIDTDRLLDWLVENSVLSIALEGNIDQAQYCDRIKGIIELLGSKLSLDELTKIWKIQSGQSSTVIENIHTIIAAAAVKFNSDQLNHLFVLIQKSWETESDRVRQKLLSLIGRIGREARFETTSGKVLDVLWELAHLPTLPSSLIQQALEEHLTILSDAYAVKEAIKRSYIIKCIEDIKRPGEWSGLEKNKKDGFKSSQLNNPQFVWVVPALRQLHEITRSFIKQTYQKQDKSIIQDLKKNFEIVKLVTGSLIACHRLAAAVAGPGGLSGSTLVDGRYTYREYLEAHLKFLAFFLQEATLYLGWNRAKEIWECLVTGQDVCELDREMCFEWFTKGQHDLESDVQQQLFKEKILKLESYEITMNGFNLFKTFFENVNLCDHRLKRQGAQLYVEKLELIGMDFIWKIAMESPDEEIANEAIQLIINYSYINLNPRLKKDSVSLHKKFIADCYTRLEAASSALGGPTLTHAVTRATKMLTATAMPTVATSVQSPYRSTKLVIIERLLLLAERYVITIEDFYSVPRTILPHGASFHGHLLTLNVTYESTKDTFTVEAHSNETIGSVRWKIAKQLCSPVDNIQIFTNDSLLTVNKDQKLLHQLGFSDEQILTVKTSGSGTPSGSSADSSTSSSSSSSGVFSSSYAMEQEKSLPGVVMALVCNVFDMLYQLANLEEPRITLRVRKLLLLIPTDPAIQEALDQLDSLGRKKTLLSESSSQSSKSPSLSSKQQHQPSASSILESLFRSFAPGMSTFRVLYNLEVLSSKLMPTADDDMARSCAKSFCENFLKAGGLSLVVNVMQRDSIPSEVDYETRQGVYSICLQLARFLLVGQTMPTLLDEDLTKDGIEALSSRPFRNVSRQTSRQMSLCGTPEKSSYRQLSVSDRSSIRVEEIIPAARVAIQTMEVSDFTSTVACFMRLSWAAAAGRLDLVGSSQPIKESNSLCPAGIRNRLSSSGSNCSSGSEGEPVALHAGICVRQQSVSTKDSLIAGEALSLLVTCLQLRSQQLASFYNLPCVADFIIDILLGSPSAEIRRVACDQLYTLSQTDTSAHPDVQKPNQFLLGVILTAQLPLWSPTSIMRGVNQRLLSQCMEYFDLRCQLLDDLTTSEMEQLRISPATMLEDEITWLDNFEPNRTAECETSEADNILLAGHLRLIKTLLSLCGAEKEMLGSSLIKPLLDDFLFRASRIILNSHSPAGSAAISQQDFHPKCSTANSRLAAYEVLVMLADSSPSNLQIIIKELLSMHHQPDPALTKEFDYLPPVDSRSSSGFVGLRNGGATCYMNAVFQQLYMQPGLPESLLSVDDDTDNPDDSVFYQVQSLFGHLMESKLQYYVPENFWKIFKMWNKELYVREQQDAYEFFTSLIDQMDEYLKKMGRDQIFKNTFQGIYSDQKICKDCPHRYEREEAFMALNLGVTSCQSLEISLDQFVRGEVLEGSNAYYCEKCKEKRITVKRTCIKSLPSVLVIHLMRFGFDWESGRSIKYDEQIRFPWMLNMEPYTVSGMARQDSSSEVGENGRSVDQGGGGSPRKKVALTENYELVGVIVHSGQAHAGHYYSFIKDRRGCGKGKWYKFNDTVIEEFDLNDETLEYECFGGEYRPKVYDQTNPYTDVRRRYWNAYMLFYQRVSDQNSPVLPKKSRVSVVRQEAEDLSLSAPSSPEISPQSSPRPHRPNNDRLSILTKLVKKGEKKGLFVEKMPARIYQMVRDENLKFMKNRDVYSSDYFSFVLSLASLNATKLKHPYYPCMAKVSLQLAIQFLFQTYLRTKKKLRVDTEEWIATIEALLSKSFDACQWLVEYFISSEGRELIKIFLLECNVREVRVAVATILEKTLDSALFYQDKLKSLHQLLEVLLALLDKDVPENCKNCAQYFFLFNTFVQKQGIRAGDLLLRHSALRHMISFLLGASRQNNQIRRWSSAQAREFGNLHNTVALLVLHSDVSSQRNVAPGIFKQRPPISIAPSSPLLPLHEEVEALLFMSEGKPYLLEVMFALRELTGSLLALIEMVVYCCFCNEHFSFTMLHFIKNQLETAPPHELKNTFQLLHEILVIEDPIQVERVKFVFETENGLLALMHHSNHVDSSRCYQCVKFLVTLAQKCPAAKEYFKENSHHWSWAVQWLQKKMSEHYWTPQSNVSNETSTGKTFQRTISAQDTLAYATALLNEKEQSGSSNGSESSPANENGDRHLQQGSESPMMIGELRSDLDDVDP
Outline: as §1

USP25 = molecular target: T3, USP25 (UniProt Q9UHP3)
T3 sequence (whole entry): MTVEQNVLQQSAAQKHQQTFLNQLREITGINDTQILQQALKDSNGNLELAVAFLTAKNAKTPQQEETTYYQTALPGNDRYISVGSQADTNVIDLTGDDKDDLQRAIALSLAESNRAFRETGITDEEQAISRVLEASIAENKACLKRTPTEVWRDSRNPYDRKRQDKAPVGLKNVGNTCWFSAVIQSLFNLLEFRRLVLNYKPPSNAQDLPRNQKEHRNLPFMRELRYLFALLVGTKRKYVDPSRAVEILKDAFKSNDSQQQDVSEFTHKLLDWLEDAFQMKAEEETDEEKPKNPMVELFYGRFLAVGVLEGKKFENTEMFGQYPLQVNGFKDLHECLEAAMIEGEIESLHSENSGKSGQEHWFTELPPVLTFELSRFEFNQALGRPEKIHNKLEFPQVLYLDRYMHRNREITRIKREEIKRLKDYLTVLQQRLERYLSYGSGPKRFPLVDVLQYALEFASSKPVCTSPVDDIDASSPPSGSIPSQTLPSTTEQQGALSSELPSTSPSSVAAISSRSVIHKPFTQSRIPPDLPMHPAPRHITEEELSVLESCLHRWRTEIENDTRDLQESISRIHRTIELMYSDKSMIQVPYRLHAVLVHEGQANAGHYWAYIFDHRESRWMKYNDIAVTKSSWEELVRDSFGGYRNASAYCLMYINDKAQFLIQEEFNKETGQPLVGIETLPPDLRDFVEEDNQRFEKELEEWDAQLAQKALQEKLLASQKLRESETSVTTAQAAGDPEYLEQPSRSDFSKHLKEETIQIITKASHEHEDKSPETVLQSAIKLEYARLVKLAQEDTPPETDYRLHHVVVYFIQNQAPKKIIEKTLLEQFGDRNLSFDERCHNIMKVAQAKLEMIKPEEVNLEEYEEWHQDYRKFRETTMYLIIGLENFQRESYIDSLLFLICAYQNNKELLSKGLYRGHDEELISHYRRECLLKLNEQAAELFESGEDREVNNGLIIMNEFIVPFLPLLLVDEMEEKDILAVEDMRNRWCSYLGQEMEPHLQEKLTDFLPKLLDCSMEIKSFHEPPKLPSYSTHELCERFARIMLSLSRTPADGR
Outline: as §1

USP28 = molecular target: T4, USP28 (UniProt Q96RU2)
T4 sequence (whole entry): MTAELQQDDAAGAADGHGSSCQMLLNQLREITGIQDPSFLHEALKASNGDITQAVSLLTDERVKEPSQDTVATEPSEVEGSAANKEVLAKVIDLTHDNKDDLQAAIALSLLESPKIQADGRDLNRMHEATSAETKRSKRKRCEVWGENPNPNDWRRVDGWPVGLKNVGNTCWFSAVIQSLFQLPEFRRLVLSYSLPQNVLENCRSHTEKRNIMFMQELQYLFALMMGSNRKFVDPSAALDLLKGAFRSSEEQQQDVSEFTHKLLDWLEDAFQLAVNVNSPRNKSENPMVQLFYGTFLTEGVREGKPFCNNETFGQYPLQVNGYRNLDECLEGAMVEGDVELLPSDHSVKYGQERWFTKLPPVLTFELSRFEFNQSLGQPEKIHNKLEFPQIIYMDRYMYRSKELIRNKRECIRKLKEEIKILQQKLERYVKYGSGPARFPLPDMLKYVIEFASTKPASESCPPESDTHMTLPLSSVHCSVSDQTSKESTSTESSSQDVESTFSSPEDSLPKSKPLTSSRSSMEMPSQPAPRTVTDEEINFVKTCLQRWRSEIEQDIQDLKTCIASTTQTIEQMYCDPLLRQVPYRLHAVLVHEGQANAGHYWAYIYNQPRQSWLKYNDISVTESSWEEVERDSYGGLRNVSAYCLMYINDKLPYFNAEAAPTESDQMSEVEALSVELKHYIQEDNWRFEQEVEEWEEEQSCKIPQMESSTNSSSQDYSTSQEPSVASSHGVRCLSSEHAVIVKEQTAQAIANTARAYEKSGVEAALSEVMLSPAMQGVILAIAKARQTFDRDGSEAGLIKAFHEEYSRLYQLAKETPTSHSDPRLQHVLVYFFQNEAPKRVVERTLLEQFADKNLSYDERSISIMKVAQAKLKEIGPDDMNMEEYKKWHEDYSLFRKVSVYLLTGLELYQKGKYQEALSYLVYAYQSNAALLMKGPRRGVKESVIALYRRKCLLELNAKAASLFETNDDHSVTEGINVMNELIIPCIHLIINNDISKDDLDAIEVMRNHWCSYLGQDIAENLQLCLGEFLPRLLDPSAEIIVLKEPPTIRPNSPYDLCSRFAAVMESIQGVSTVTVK
Outline: as §1

Measured: log2 ratio of Biotin-Ahx-Ub-VS probe labelling

O=C(CCl)N(C1CCCC1)C1CCS(=O)(=O)C1 (stereo not given)
inactive: USP19 -0.0865 | USP22 0.236 | USP24 -0.274 | USP25 0.0715 | USP28 -0.36
